# Active and inactive are the calls of the source.
# Key:
# [1] = tested on: Plasmodium falciparum Sir2 (PF13_0152, Sir2A); assay: Plasmodium falciparum Sir2A binding compounds – biochemical, small-molecule microarray, 635 nm fluorescence, primary screen (AID 1098); conditions: fluorescence 635 nm, higher = more signal;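 further: score merges spot fluorescence intensity with its signal-to-noise ratio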
# [2] = probe aDKK1 binding to arrayed compounds – biochemical, biotinylated probe, 635/667 nm fluorescence, primary screen (AID 1099); conditions: small-molecule microarray, higher = more signal;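 further: score merges 667nm spot fluorescence with signal to noise across triplicate slides; reference of the scale not given here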
# [3] = probe aCHRDL2 binding to arrayed compounds – biochemical, biotinylated probe, 635/667 nm fluorescence, primary screen (AID 1100); conditions: small-molecule microarray, higher = more signal
# [4] = change in splice reporter luminescence, either direction, cell-based, HEK293, spliceosome inhibition project, primary screen (AID 1101); conditions: HEK293 splicing luciferase reporter, 24 h, higher = more signal, called active from +8 up or from −8 down;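 further: HEK293 cells carrying a splicing-competent luciferase reporter gene; test concentration not given here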
# [5] = target: Fibroblast growth factor 10 (Homo sapiens) (UniProt O15520); assay: compounds binding fibroblast growth factor 10 – biochemical, small-molecule microarray, 635 nm fluorescence, primary screen (AID 1102); conditions: FGF10 binding, fluorescence 635 nm, higher = more signal
# Fibroblast growth factor 10 (Homo sapiens), sequence (O15520 whole entry, looked up): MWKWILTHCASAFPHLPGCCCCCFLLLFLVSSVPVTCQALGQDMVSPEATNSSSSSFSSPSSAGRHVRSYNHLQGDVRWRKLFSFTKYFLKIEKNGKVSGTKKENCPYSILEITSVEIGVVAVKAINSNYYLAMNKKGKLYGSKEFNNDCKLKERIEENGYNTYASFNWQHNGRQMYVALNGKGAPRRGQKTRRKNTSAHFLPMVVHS
# [6] = tested on: glycogen synthase kinase-3 (GSK3A per assay name; protocol says GSK3B); assay: compounds binding glycogen synthase kinase-3 – biochemical, small-molecule microarray, 635 nm fluorescence, GSK3A, primary screen (AID 1103); conditions: fluorescence 635 nm, higher = more signal; further: the record names both GSK3A and GSK3B
# [7] = target: Epidermal growth factor receptor (Homo sapiens) (UniProt P00533); assay: compounds binding epidermal growth factor receptor – biochemical, small-molecule microarray, 635 nm fluorescence, primary screen (AID 1104); conditions: EGFR binding, higher = more signal;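 further: score merges 667 nm emission intensity with spot signal to noise over triplicate slides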
# Epidermal growth factor receptor (Homo sapiens), sequence (P00533 whole entry, looked up): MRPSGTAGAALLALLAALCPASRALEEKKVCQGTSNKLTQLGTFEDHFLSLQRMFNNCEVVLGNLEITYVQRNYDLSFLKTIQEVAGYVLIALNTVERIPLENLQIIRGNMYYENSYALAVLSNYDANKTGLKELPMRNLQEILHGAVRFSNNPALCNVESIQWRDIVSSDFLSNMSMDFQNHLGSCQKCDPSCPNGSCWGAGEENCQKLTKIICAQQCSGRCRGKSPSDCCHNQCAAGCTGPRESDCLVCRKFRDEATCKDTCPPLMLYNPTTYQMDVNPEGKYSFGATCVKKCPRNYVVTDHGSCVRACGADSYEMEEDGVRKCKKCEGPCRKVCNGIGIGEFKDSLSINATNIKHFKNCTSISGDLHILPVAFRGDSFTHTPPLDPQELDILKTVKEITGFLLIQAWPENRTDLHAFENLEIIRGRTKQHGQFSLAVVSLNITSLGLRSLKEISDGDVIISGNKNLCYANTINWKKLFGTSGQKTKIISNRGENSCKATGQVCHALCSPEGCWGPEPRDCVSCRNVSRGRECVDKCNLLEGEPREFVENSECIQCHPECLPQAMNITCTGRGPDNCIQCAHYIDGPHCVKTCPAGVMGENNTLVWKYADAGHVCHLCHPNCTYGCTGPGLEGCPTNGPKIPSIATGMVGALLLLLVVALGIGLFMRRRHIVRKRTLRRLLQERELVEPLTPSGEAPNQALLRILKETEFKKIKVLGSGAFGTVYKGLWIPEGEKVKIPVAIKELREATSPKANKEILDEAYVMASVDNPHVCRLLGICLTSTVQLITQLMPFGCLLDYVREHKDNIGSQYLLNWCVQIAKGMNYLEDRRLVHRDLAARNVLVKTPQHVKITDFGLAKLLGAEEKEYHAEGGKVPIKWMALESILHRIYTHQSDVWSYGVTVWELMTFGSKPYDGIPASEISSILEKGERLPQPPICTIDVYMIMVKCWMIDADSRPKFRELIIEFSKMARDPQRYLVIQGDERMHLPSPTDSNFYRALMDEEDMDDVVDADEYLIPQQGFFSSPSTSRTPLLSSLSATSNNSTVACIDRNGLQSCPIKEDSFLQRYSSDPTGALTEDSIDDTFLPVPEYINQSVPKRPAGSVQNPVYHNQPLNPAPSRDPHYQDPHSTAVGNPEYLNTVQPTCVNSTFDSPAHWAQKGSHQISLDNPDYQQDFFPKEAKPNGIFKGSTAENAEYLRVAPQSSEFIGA
# [8] = target: Follistatin-related protein 3 (Homo sapiens) (UniProt O95633); assay: compounds binding follistatin-related protein 3 – biochemical, small-molecule microarray, 635 nm fluorescence, primary screen (AID 1105); conditions: FSTL3 binding, higher = more signal;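 further: score merges emission near 667 nm and signal to noise per printed spot across three slides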
# Follistatin-related protein 3 (Homo sapiens), sequence (O95633 whole entry, looked up): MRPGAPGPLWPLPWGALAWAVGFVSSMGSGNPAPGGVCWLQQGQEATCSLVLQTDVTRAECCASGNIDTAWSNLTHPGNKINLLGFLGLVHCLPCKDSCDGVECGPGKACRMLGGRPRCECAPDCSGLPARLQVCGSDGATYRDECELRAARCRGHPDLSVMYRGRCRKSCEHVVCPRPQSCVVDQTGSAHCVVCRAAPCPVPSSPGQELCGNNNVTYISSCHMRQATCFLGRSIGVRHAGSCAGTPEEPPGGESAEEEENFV
# [9] = target: Dickkopf-related protein 1 (Homo sapiens) (UniProt O94907); assay: small molecules binding DKK1 protein – biochemical, small-molecule microarray, 635 nm fluorescence scan, primary screen (AID 1106); conditions: higher = more signal;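 further: score merges emission near 667 nm with signal to noise over three replicate slides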
# Dickkopf-related protein 1 (Homo sapiens), sequence (O94907 whole entry, looked up): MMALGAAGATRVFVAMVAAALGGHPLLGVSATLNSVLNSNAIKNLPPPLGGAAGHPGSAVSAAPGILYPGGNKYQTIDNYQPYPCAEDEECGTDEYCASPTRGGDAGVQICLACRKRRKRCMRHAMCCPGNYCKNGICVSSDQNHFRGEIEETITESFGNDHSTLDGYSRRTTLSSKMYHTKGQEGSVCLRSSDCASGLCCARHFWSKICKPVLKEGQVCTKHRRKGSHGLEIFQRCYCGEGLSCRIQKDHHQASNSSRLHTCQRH
# [10] = tested on: Inhibin beta A chain (activin A); assay: small molecules binding activin A – biochemical, small-molecule microarray, 635 nm fluorescence scan, primary screen (AID 1107); conditions: INHBA, higher = more signal;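 further: mouse activin A protein probed at 4.33 µg/mL on printed slides; score merges bound-protein fluorescence near 667 nm with spot signal-to-noise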
Structure (SMILES),composite z-score [1],composite z-score [2],composite z-score [3],z-score [4],composite z-score [5],composite z-score [6],composite z-score [7],composite z-score [8],composite z-score [9],composite z-score [10]
COC(=O)C(C(=O)OC)C1CCCC(=O)C1 (stereo not given),0.377,-0.207,-0.618,-0.388 (inactive),0.755,0.772,0.399,0.508,0.978,0.151
COC(OC)[C@@H](C)[C@H](OC)[C@@H](C)[C@H](OC)c1ccccc1,-0.15,-0.185,-0.449,-1.31 (inactive),0.0549,-0.485,0.231,0.327,0.392,0.499
CC(C)CON=C1C[C@@H](O)[C@@H](O)[C@@H]2[C@@H]3C(=O)N(C(C)(C)C)C(=O)[C@@H]3CC[C@@H]12,1.08,-0.58,-1.35,-1.15 (inactive),0.156,1.25,0.85,0.85,1.95,0.418
CC(C)CON=C1C[C@@H](O)[C@@H](O)[C@@H]2[C@@H]3C(=O)N(Cc4ccc5c(c4)OCO5)C(=O)[C@@H]3CC[C@@H]12,0.409,-0.218,-0.208,0.0483 (inactive),0.0677,-0.315,-0.203,-0.0661,-0.337,-0.0043
CCOC(=O)[C@H](Cc1ccccc1)NC(=O)CCC1CC(OC(=O)NCCc2ccc(F)cc2)CC2(CCCC(COC(=O)NCCC(C)C)O2)O1 (stereo not given in full),1.16,-0.226,-0.415,-0.0793 (inactive),0.52,1.01,0.396,1.18,0.648,0.0186
CCN1C(=O)[C@H]2[C@H]3[C@H](O)[C@H](O)CC(=NOCC[C@@H]4C=C[C@H](OC(C)=O)[C@@H](COC(C)=O)O4)[C@@H]3CC[C@H]2C1=O,0.0458,-0.107,-0.426,-0.0787 (inactive),0.476,0.0008,0.498,0.38,0.476,0.079
CC#CCOCCC=C1c2ccccc2[C@@H](OC)[C@@H]1C,0.183,-0.168,-0.42,0.478 (inactive),0.593,-0.406,0.0594,0.449,0.487,-2.36
CC(C)=CCCC(C)=CCON=C1C[C@@H](O)[C@@H](O)[C@@H]2[C@@H]3C(=O)N(Cc4ccc5c(c4)OCO5)C(=O)[C@@H]3CC[C@@H]12,0.769,-0.268,-0.451,0.0709 (inactive),1.01,0.579,0.696,1.03,0.915,1.3
COC(=O)[C@H](Cc1ccccc1)NC(=O)[C@@H](C)CO,-0.535,0.629,0.389,-1.36 (inactive),0.477,0.0595,0.651,1.03,0.671,1.1
CC(C)[C@H](NC(=O)OC(C)(C)C)[C@@H](O)CC(=O)C(C)(C)C,0.447,-0.268,-0.428,-0.275 (inactive),0.159,-0.191,0.327,0.29,0.513,-0.0828
COc1ccc(O[C@H]2C=C[C@@H](c3ccccc3)O[C@@H]2COC(=O)CCC(C)=NOC[C@@H](O)COCc2ccco2)cc1,-1.47,-0.866,0.0183,-0.909 (inactive),-2.67,-1.95,-2.8,-2.9,-1.99,-0.0879
COc1ccc(O[C@H]2C=C[C@@H](c3ccccc3)O[C@@H]2CO)cc1,0.281,-0.227,-0.116,-0.752 (inactive),0.194,0.207,0.731,0.318,0.485,0.622
COC(=O)[C@H](C)NC(=O)CCC1CC(OC(=O)NCc2cccc3ccccc23)CC2(CCCC(COC(=O)NCc3ccccc3)O2)O1 (stereo not given in full),0.537,-0.132,-0.459,-0.829 (inactive),0.625,1.04,0.445,0.918,0.667,-0.0949
CC(=O)OC[C@H]1O[C@H](CC=NOC(C)CN2CCCCc3nc(C)c(C)cc32)C=C[C@@H]1OC(C)=O (stereo not given in full),1.14,-0.0799,-0.199,0.375 (inactive),0.83,1.31,1.59,1.31,1.68,1.13
CO[C@H]1COC(=O)[C@H](C)COC(=O)[C@@H](OCc2ccccc2)C=C[C@@H]1C,-0.0072,-0.386,-0.743,0.0228 (inactive),0.083,-0.357,0.274,-0.266,0.32,0.251
CC(=O)OC[C@H]1O[C@H](CCON=C(C)CCN2CCCc3nc(C)c(C)cc32)C=C[C@@H]1OC(C)=O,0.773,-0.108,-0.408,1.06 (inactive),0.932,1.24,0.986,1.16,0.735,0.965
O=C1C[C@@H](O)[C@@H](O)[C@@H]2[C@@H]3C(=O)N(C4CCCCC4)C(=O)[C@@H]3CC[C@@H]12,0.607,-0.28,-0.504,0.602 (inactive),1.11,0.235,0.613,0.59,0.555,-0.156
CO[C@@H]1C=CCC(=O)N[C@@H](C)C(=O)OC[C@@H](OC)[C@H](C)C=CCC(=O)OC[C@H]1C,1.27,-0.266,-1.14,0.175 (inactive),0.656,0.808,1.07,1.53,1.35,1.77
CC(=O)OC[C@H]1O[C@@H](ON=C2[C@H]3CCn4c(=O)n(-c5ccccc5)c(=O)n4[C@H]3[C@H](O)[C@@H]3O[C@H]23)[C@H](OC(C)=O)[C@@H](OC(C)=O)[C@@H]1OC(C)=O,0.242,-0.425,-0.43,0.764 (inactive),0.614,0.913,0.519,0.387,0.731,-0.1
O=C1C=C[C@@H](O)[C@@H]2[C@@H]3C(=O)N(Cc4ccc5c(c4)OCO5)C(=O)[C@@H]3CC[C@@H]12,0.382,-0.0574,-0.528,-0.5 (inactive),0.515,0.719,0.523,0.579,0.615,-0.513
CCN1C(=O)[C@H]2[C@H]3[C@H](O)[C@H](O)CC(=NO[C@@H]4O[C@H](CO)[C@@H](O)[C@H](O)[C@H]4O)[C@H]3CC[C@H]2C1=O,0.0675,-0.219,-0.447,-0.0478 (inactive),0.456,0.342,0.933,0.619,0.611,0.182
CC(=O)OC[C@H]1O[C@H](C#CCCc2ccccc2)C=C[C@@H]1OC(C)=O,1.05,-0.0993,-0.438,0.181 (inactive),0.787,-0.113,0.187,0.981,1.02,0.309
CC(CCN1CCCCc2nc(C)c(C)cc21)=NO[C@H](C)c1cn([C@@H]2COC[C@H]2O)nn1,0.742,-0.404,-0.961,1.09 (inactive),1.23,1.16,1.61,1.43,2.15,1.21
COC(=O)CC=C[C@@H](C)[C@@H](C=NOC[C@@H](O)[C@H]1O[C@@H]2OC(C)(C)O[C@@H]2[C@H]1O)OC,0.42,-0.0276,-0.673,-0.123 (inactive),0.247,0.589,0.496,0.115,0.56,-0.16
CO[C@@H]1COC(=O)[C@@H]2CCCN2C(=O)[C@@H](C)COC(=O)CCC[C@H]1C,0.877,-0.331,-0.624,-1.27 (inactive),0.981,0.561,0.38,0.621,0.661,-0.751
CON=C(C)CCN1CCc2nc(-c3ccccc3)c(-c3ccccc3)cc2C1,0.689,-0.104,0.173,-0.316 (inactive),-0.0075,-0.478,0.629,0.272,0.468,1.25
CC1(C)O[C@H]2OC([C@H](O)CON3C(=O)c4ccccc4C3=O)[C@H](O)[C@H]2O1 (stereo not given in full),-0.0933,-0.467,-0.562,0.105 (inactive),0.0612,0.0618,0.237,0.205,0.46,-0.582
O=C1C2=CC[C@H]3C(=O)N(C4CCCCC4)C(=O)[C@H]3[C@H]2[C@H](O)[C@@H]2O[C@H]12,-0.541,-0.121,-0.588,15.3 (active),-0.246,-1.31,0.0862,-1.22,0.271,-0.185
C#CCCCON=C1C[C@@H](O)[C@@H](O)[C@@H]2[C@@H]3C(=O)N(C4CCCCC4)C(=O)[C@@H]3CC[C@@H]12,0.369,0.0266,-0.287,0.466 (inactive),0.743,-0.0432,0.336,0.556,0.692,0.265
CC(C)(C)N1C(=O)[C@H]2[C@H]3[C@H](O)[C@H](O)CC(=NOC[C@@H](O)COCc4ccco4)[C@@H]3CC[C@H]2C1=O,0.34,0.774,0.588,0.369 (inactive),0.249,-0.332,-0.144,-0.248,-0.272,0.426

# Reference: PubChem BioAssay
